# Reference: PubChem BioAssay (NCI)
# About 83,000 compounds went through this panel and 20% of them were active in at least one assay; those are over-represented in the sample as a whole.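 Cell lines were cultured in 96-well plates, exposed to a single compound concentration, and assessed for percent growth 48 hours later.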 Unmarked numbers belong to inactive results. Active and inactive are the calls of the source. Rule for the calls: active = growth percent below 10; inactive = the rest.
# System: HCT-116 colon
# Assay: NCI-60 one-dose screen, 48 h (100 = growth as untreated, 0 = no growth, -100 = all killed)
# Conditions: 10 µM unless noted
row,SMILES,growth
1,COc1ccc(-n2c(SCc3n[nH]c(=S)o3)nc3ccc(Cl)cc3c2=O)cc1,104%
2,CNC(=O)c1cc(Oc2ccc3nc(NC(=O)c4ccc(N5CCOCC5)c(C(F)(F)F)c4)sc3c2)ccn1,60.2%
3,COc1ccc(/C=C(/C)c2ccc3ccc(OC)cc3[o+]2)c(O)c1,50.7%
4,O=C1[C@H]2Cc3c([nH]c4ccccc34)[C@@H](c3ccc(Br)cc3)N2C(=O)CN1C1CCN(CC2CCCCC2)CC1,-93.2% (active)
5,O=C(c1ccc(O)cc1)[C@@H]1CN[C@@]2(C(=O)Nc3ccccc32)[C@H]1c1ccc(F)cc1,104%
6,COc1ccc(/C=C(\C#N)C(=O)N2c3ccccc3Sc3ccc(SC)cc32)cc1F,91.2%
7,CN1CCN(Cc2ccc(NC(=O)c3cncc(C#Cc4cnn5cccnc45)c3)cc2C(F)(F)F)CC1,4.34% (active)
8,CCOC(=O)c1c(NC(=O)c2ccccc2C(F)(F)F)sc2c1CCC(=O)C2,11%
9,Nc1nc(-c2cccc([N+](=O)[O-])c2)c(N=Nc2ccccc2)s1,54.8%
10,Cc1ccc(C(=O)NN2C(=O)/C(=C/C=C/c3ccco3)SC2=S)cc1,98.2%
11,Cc1nc(-c2ccccc2O)ccc1C(=O)N=Nc1c(O)[nH]c2ccc(Br)cc12,99.1%
12,NS(=O)(=O)c1ccc(-n2cc(-c3cccc(NC(=O)c4ccc(N5CCOCC5)c(C(F)(F)F)c4)c3)nn2)cc1,32.5%
13,CCc1cccc(NC(=O)CNc2cc(S(=O)(=O)N(C)C)cc(C)c2C)c1,91.3%
14,COc1ccc(-c2nc3cccc(O)c3c(=O)n2Cc2ccccc2)cc1COc1ccc(NC(C)=O)cc1,22.1% [3 µM]
15,O=C(CN1CCN(c2cc(=O)n(-c3ccccc3)c3ccccc23)CC1)Nc1nc(-c2ccc(Cl)cc2)cs1,35.8%
16,Cc1c(Cl)cccc1S(=O)(=O)Nc1ccc2c(c1)C(=O)N(C1CCC(=O)NC1=O)C2=O (stereo not given),107%
17,C#CC(=O)N(c1ccc(OC)cc1OC)C(C(=O)NCC(=O)OCC)c1cccs1 (stereo not given),41.9%
18,COc1ccccc1N1CCN(C2=CC(=O)C(C)=C(C)C2=O)CC1,106%

row,SMILES,growth
1,COc1cc(/C=C2\C(=O)Nc3ccccc32)ccc1OCc1ccc(Cl)cc1,86.9%
2,Nc1ncc(-c2ccc3ncnc(N4CCc5cc(F)c(F)cc54)c3c2)cn1,28.9%
3,COc1ccc(-c2nc(C(Cl)Cl)nc3cc(-c4ccccc4)nn23)cc1,1.5% (active)
4,Cc1cc(-c2ccc(Cl)cc2)n(Cc2nnc(SCC(=O)Nc3ccc(S(N)(=O)=O)cc3)n2-c2ccc([N+](=O)[O-])cc2)n1,60.9%
5,CN1c2ccccc2Sc2cc(C=C(C#N)C#N)ccc21,105%
6,CC(C)(C)c1ccc(-c2nnc(-c3nc4ccccc4nc3Cl)o2)cc1,14.2%
7,O=C(Cn1cc[n+](CC(=O)c2ccc(-c3ccccc3)cc2)c1)Nc1cccc2cccnc12,72.4%
8,N#Cc1cccc(/C(N)=N/C(N)=N/c2nc3ccccc3s2)c1,24%
9,COc1ccccc1-n1cc(C#N)c(N)c1C(=O)c1ccc(Cl)cc1,63.5%
10,N=c1c2cc(-c3ccccc3)oc2ncn1/N=C/c1ccc(Br)cc1,50.7%
11,CC1(COc2ccc3ncc(C#Cc4cncc(C(=O)Nc5cccc(C(F)(F)F)c5)c4)n3n2)COC1,56.4%
12,Cc1cc(C(NC(=O)CCCCCNc2cccc3c2C(=O)N(C2CCC(=O)NC2=O)C3=O)c2ccc3c(c2)OC(F)(F)O3)c(O)c2ncccc12 (stereo not given),27.8%
13,N#Cc1c(NC(=O)c2cccc(C(F)(F)F)c2F)sc2c1CCC(=O)C2,-50.9% (active)
14,O=C(CN1CCN(c2cc(=O)n(-c3ccccc3)c3ccccc23)CC1)Nc1nc(-c2ccccc2)cs1,53.4%
15,CN(C)CCCOc1ccc2c(c1)CN(C(=O)c1cc(C(=O)N3Cc4cccc(F)c4C3)ccc1O)C2,106%
16,O=C(CSc1nnc(-c2ccc(Cl)cc2)n1-c1ccccc1)Nc1ccc(Br)cc1,-64.2% (active)
17,CC1(C)CC[C@]23CC[C@]4(C)[C@H](CC[C@@H]5[C@@]6(C)CCCN(CO)C(C)(C)[C@@H]6CC[C@]54C)[C@H]2[C@H]1OC3,22.1%
